Results from PubChem BioAssay AID686978 (National Center for Advancing Translational Sciences (NCATS), 2013).
Screen size: about 420,000 compounds; about 64,000 (15%) were called active. Inconclusive results (about 27%) are left out. A selection follows. Values without a mark were called inactive. Calls come from the whole dose curve; as a rule, active = well fitted inhibition curve with a large enough effect; inconclusive = small, poorly fitted or top-dose-only effect; inactive = flat fitted curve, though single readings scatter.

Assay: qHTS for Inhibitors of human tyrosyl-DNA phosphodiesterase 1 (TDP1): qHTS in cells in absence of CPT; note: nearly all actives have a fitted effect of over 55% in size
Settings: DT40 Tdp1-/- hTDP1 cells, no CPT, ATP luminescence, 48 h; activity change, negative = growth inhibition: at 46.2 µM (top of the series)
Method in brief: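 Chicken DT40 Tdp1-/- cells complemented with human TDP1, screened without camptothecin (DMSO vehicle only), 400 cells/well. Compounds pin-transferred, cells incubated at 37 °C for at least 48 hr. Growth read as ATP-dependent luminescence (CellTiter-Glo, 30 min at RT).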
% is set by controls: 0 for no effect and ±100 for the full control effect; potency is the fitted concentration of half-maximal effect.

| SMILES | activity change, negative = growth inhibition [%] | Potency |
| --- | --- | --- |
| CC(C)Cn1c(=O)c2ccccc2n2c(CCC(=O)NCc3ccccn3)nnc12 | 13.4 | – |
| CCn1c(N)c(Br)c(=O)[nH]c1=O | 0.126 | – |
| CSCC[C@H](NC(=O)N1CCn2c1nc1ccccc12)C(=O)NCc1ccc2c(c1)OCO2 | -8.33 | – |
| Cc1ccc(C)c2[nH]c(=O)c(CCNC(=O)CC(C)C)cc12 | 2.3 | – |
| O=C(CSCc1ccc([N+](=O)[O-])cc1)NCCSCc1ccccc1 | -0.761 | – |
| COc1ccc(-c2[nH]ncc2CN(C)Cc2cccnc2)c(F)c1 | -19.9 | – |
| CC1COC2C(O1)N(S(C)(=O)=O)CCN2S(C)(=O)=O (configuration not stated) | -9.7 | – |
| COc1ccc(C)cc1N(C)C(=O)c1coc(=O)c2ccccc12 | -19.8 | – |
| O=C(CCc1ccccc1Cl)Nc1ccc(S(=O)(=O)Nc2nccs2)cc1 | -3.57 | – |
| CCOC(=O)N1CCN(C(=O)c2ccc3nc4cc(Cl)ccc4c(=O)n3c2)CC1 | -13.1 | – |
| O=S(=O)(NCCc1csc(-c2ccccc2)n1)c1cccnc1 | -6.09 | – |
| C/C(=N\NC(=O)c1ccoc1C)c1ccccc1O | – | 11.6 µM (active) |
| COc1ccccc1NC(=O)c1ccc(N2CC3CC(C2)c2cccc(=O)n2C3)c(NC(=O)c2cccnc2)c1 (configuration not stated) | -3.69 | – |
| O=C(Nc1ccc(S(=O)(=O)N2CCOCC2)cc1)c1ccc2ncsc2c1 | 2.34 | – |
| CSc1nnc(NC(=O)c2nc(S(=O)(=O)Cc3ccc(C)cc3)ncc2Cl)s1 | – | 4.11 µM (active) |
| CN(C)c1nccc(NCc2ccccc2)c1C#N | -11.5 | – |
| CC(=O)Nc1cc(-c2ccc(N3CCN(C)CC3)cc2)cn2c(-c3ccc(F)cc3)cnc12 | – | 4.61 µM (active) |
| COc1ccc(N)cc1NC(=O)CN1CCOCC1 | -2.03 | – |
| Cc1nnsc1C(=O)N/N=C/c1ccccc1Cl | -7.21 | – |
| CC(=O)Nc1ccc(NC(=O)C2CCCN2S(=O)(=O)c2cccc(C(F)(F)F)c2)cc1 (configuration not stated) | 8.22 | – |
| COc1cc(-c2cccnc2)cc2c1OCCN(C(=O)Cc1csc(C)n1)C2 | -6.19 | – |
| Cc1cc([N+](=O)[O-])c(=O)[nH]c1C | -2.5 | – |
| CC1(C)CC(=O)c2sc(N)nc2C1 | 3.79 | – |
| COc1cc(-c2cc(C(=O)OCC(=O)Nc3ccc4c(c3)OCO4)c3ccccc3n2)cc(OC)c1OC | 2.26 | – |
| COC(=O)c1ccc(S(=O)(=O)N2CCc3ccccc3C2)cc1 | -27.5 | – |
| O=C(NCc1cccnc1)c1cccnc1Sc1ccc(Cl)cc1 | -1.61 | – |

| SMILES | activity change, negative = growth inhibition [%] | Potency |
| --- | --- | --- |
| C/C(=N\NC(=O)c1ccc(CSc2nc(C)cc(C)n2)cc1)C1CCCCC1 | -16.8 | – |
| CCC(=O)c1ccc(OCC(=O)OCC(=O)NC2CCCCCC2)cc1 | -17 | – |
| CCCCN(C)c1ccc([N+](=O)[O-])cc1 | -12.2 | – |
| O=C(NCc1ccc(F)cc1)C1CCN(C(=O)Nc2ccc(F)cc2)CC1 | -1.08 | – |
| CCOc1ccc(N(C(=O)c2snc(C(N)=O)c2N)C(C(=O)NCC2CCCO2)c2c[nH]c3ccccc23)cc1 (configuration not stated) | – | 3.66 µM (active) |
| Cc1cccc(NC(=O)CSc2nnc(CCNC(=O)OC(C)(C)C)o2)c1C | -2.72 | – |
| Cc1ccc(/C=C/C(=O)Nc2ccc([N+](=O)[O-])c(NC(=O)/C=C/c3ccc(C)o3)c2)o1 | – | 11.6 µM (active) |
| CC1CCN(C(=O)c2ccc3c(=O)n4c(nc3c2)CCCCC4)CC1 | 1.08 | – |
| O=S(=O)(Nc1ccc2cn[nH]c2c1)c1ccccc1 | -22.4 | – |
| COc1ccc(NC(=O)N2CCCn3nc(C)cc32)cc1OC | -3.6 | – |
| Cc1cc([N+](=O)[O-])ccc1NC1CCCC1 | 1.28 | – |
| CCOC(=O)CCc1c(C)c2ccc(OCc3nn[nH]n3)c(C)c2oc1=O | 18.3 | – |
| Cc1cc(NC(=O)CSc2nccn2-c2ccc([N+](=O)[O-])cc2)no1 | 2.54 | – |
| CCN(CC)S(=O)(=O)c1ccc(C(=O)N2CCN(C3=NS(=O)(=O)c4ccccc43)CC2)cc1 | 9.61 | – |
| COc1ccc(CCNC(=O)CCCCn2c(=O)c3ccccc3n(Cc3ccccc3)c2=O)cc1OC | – | 20.6 µM (active) |
| COc1cccc2c(O)cc(=O)n(C)c12 | -27.5 | – |
| Cc1cccc(-n2ncc(C(=O)N3CCN(c4ccc(Cl)cc4)CC3)c2C2CCN(C(=O)OC(C)(C)C)CC2)c1 | – | 9.2 µM (active) |
| CCN(CC)C(=O)COc1coc(CN2CCN(Cc3ccccc3)CC2)cc1=O | -2.5 | – |
| CCOc1cc(NC(=O)CCl)c(OCC)cc1NC(C)=O | – | 16.4 µM (active) |
| CCCn1c(NCc2ccc(N(CC)CC)cc2)nc2ccccc21 | – | 8.2 µM (active) |
| O=C(NCc1ccc(F)cc1)c1cc(C2CCCCN2C(=O)C2CCCCC2)on1 (configuration not stated) | – | 23.1 µM (active) |
| CC(C)n1c(=S)[nH]c2cc(C(F)(F)F)ccc21 | – | 16.4 µM (active) |
| C/C(=N\NC(=O)c1ccccc1C)c1ccc(N2CCOCC2)cc1 | -7.6 | – |
| CCCCNCc1ccc(SC)cc1 | -13.6 | – |
| CC1CCCC(NC(=O)c2cc(-c3ccncc3)nc3ccccc23)C1C (configuration not stated) | – | 23.1 µM (active) |
| CC(C)n1ncc2c(C(=O)Nc3ccc(CC#N)cc3)cc(C3CC3)nc21 | – | 13 µM (active) |

| SMILES | activity change, negative = growth inhibition [%] | Potency |
| --- | --- | --- |
| COc1ccc(-c2cn[nH]c2-c2ccc(OC)cc2)cc1 | -22.1 | – |
| CCN(C(=O)COC(=O)CCOc1cccc(C)c1)c1c(N)n(Cc2ccccc2)c(=O)[nH]c1=O | – | 18.4 µM (active) |
| CCOC(=O)C1=NNC2(c3ccc(Cl)cc3)C(=O)N(c3cc(C)cc(C)c3)C(=O)C12 (configuration not stated) | -6.76 | – |
| Nc1ccn(CC(=O)N2CCN(c3ccccn3)CC2)c(=O)n1 | -6.28 | – |
| Cc1c(NC(=O)CN2C(=O)C(=O)N(Cc3ccccc3)C2=O)c(=O)n(-c2ccccc2)n1C | 7.02 | – |
| CC1(C)CC(=O)CC2(C1)NCC(c1ccccc1Cl)c1c2[nH]c2ccccc12 (configuration not stated) | – | 16.4 µM (active) |
| COc1ccc(S(=O)(=O)N2CCN(CC(=O)N3CCNC3=O)CC2)cc1OC | -5.83 | – |
| Cc1cc(-c2nnc(SCC(=O)Nc3ccc(F)cc3)n2N)n[nH]1 | 21.3 | – |
| O=C(Cn1nnc(-c2ccc(CN3CCOCC3)cc2)n1)NC1CCCCC1 | -2.3 | – |
| O=C(CSc1nnc(-c2cccnc2)n1CCc1ccccc1)NCc1ccccc1 | -0.184 | – |
| NS(=O)(=O)c1ccc(NC(=O)C(=O)Nc2ccc3nc4n(c(=O)c3c2)CCCCC4)cc1 | 8.65 | – |
| Cn1nccc1C(=O)NC1CCCc2c1cnn2-c1ccc(F)cc1F (configuration not stated) | – | 1.64 µM (active) |
| CSCCC(NC(=O)COc1ccccc1)C(=O)N1CCN(c2cccc(C(F)(F)F)c2)CC1 (configuration not stated) | – | 13 µM (active) |
| Cc1ccc(C(=O)N2CCC(n3nccc3NC(=O)Nc3cccc(F)c3)CC2)cn1 | 10.4 | – |
| CCC(CC)c1nn2cc(-c3ccccc3)nc2s1 | -10.9 | – |
| CCOc1ccc(OCC)c(NS(=O)(=O)c2ccc3[nH]c(=O)ccc3c2)c1 | 1.43 | – |
| O=C(NC1CC(=O)N(c2ccc(Cl)cc2)C1)C1CCCC1 (configuration not stated) | -17.6 | – |
| O=C(c1ccc2c(c1)OCCO2)C1CCN(S(=O)(=O)c2cccc(F)c2)CC1 | -28 | – |
| CC(=O)Nc1cncc(-c2ccccc2CO)n1 | 0.247 | – |
| Cc1nn(Cc2ccc(F)cc2)c(C)c1NC(=O)c1cccnc1Cl | 0.0616 | – |
| C=CCn1c2ccccc2c2nnc(SC(CC)C(=O)Nc3nc(C)c(C(=O)OCC)s3)nc21 (configuration not stated) | – | 8.2 µM (active) |
| NNC(=O)CSc1nnc(-c2ccccc2)n1-c1ccccc1 | -0.662 | – |
| CC(=O)Nc1ccc(CC#N)cc1 | 10.2 | – |
| Cc1nc2ccc(NC(=S)N3CCC(C)CC3)cc2nc1C | -18.5 | – |
| Cc1ccc(S(=O)(=O)NN=C2CC(C)(C)CC(=O)C2(C)C)cc1 | -14.2 | – |
| CCNc1nc(-c2cc3ccccc3o2)cs1 | -28.7 | – |

| SMILES | activity change, negative = growth inhibition [%] | Potency |
| --- | --- | --- |
| O=c1[nH]nc(Cc2ccccn2)c2ccccc12 | 6.26 | – |
| Cc1cc(NC(=O)Nc2ccc(Cl)cc2)n(-c2ccccc2)n1 | -14.9 | – |
| Cc1cc(C(=O)CSc2nc(N)cc(=O)[nH]2)c(C)n1Cc1ccco1 | – | 0.82 µM (active) |
| CCN1CCN(C(=O)CN(C)S(=O)(=O)c2ccc3ccccc3c2)CC1 | -1.29 | – |
| C/C=C/c1ccc(OCC(=O)OCC(=O)Nc2c(C)nn(-c3ccccc3)c2C)c(OC)c1 | -2.94 | – |
| CCCNC(=O)C1(C)CCN1C(=O)C1(c2ccccc2)CC1 (configuration not stated) | -9.77 | – |
| O=C1N/C(=N\N=C\c2ccco2)SC1Cc1ccc(F)cc1 (configuration not stated) | -17.3 | – |
| COc1ccc(C(=O)NCC(=O)N/N=C/c2ccc([N+](=O)[O-])s2)cc1OC | – | 16.4 µM (active) |
| O=C(Nc1cccc(NC(=O)c2ccc(Br)cc2)c1)c1ccccc1 | -5.64 | – |
| CNC(=O)CN1C(=O)c2cccnc2Sc2ccccc21 | -14.7 | – |
| Cc1cc(=O)oc2c3c(cc(OCC(=O)NCc4ccccn4)c12)OC(C)(C)CC3 | – | 25.9 µM (active) |
| Cc1ccccc1NC(=O)c1cc(S(=O)(=O)N2CCOCC2)cs1 | -11.8 | – |
| CCc1ccccc1NC(=S)Nc1cc(OC)c(NC(=O)C(C)C)cc1OC | -17.7 | – |
| Cc1ccc(-c2nnn(CC(=O)N(Cc3ccco3)C(C(=O)NC(C)(C)C)c3ccncc3)n2)o1 (configuration not stated) | 5.93 | – |
| COCCCn1c(CCC(=O)O)ccc1-c1ccc(F)cc1 | -4.41 | – |
| Cc1cc2nc(-c3ccc(F)cc3)c(Cc3ccsc3)n2c(C)c1Br | – | 11.6 µM (active) |
| COc1cccc(CNC(=O)c2cc(=O)[nH]c3ccc(S(=O)(=O)N4CCCCC4)cc23)c1 | -11.7 | – |
| NC(=O)c1sc(-c2ccsc2)cc1N | -17.9 | – |
| C#CCOCCOCCOCCNc1nc(N2CCN(C(=O)CCCCCCCCCCNC(=O)[C@H]([C@@H](C)CC)n3cc(CCCCN=C(N)N)nn3)CC2)nc(N2CCN(C(=O)CCCCCCCCCCNC(=O)[C@H](CO)n3cc(CCCSC)nn3)CC2)n1 | – | 8.2 µM (active) |
| C/C(=N/NC(=O)CCc1ccccc1)c1ccco1 | 18 | – |
| CCOCCCNC(=O)C(NC(=O)CNC(=O)c1ccccc1)c1ccc(C)cc1 (configuration not stated) | -23.2 | – |
| CC1(C(=O)NCc2ccccc2)CSCC(=O)N1CCCN1CCOCC1 (configuration not stated) | 21.3 | – |
| Cc1ccc(S(=O)(=O)NC(C(=O)N2CCOCCOCCOCCOCC2)c2ccccc2)cc1 (configuration not stated) | -13.9 | – |
| CCOCCCNS(=O)(=O)Cc1ccccc1 | 5.44 | – |
